The target of assay [1] is Aldehyde dehydrogenase, mitochondrial (Homo sapiens) (UniProt P05091). The assay is described as follows: qHTS for Inhibitors of the Aldehyde Dehydrogenase Family (ALDH2) Primary screen (AID 2061308).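 Also: plate controls were vehicle for no effect and reference inhibitor for full effect; nearly all actives have a fitted effect of over 55% in size.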 A general note: In qHTS, concentration-response curves come from the screen itself.
Assay [2] addresses Retinaldehyde dehydrogenase 3 (Homo sapiens) (UniProt P47895). Kind of assay: qHTS for Inhibitors of the Aldehyde Dehydrogenase Family (ALDH1A3) Validation screen (AID 2061312). Also: nearly all actives have a fitted effect of over 45% in size. Also: potency is read from the fitted curve at half-maximal effect.
Assay [3] shares this target. The assay is described as follows: qHTS for Inhibitors of the Aldehyde Dehydrogenase Family (ALDH1A3) Primary screen (AID 2061315).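 Also: plate controls were DMSO vehicle for no effect and reference inhibitor for full effect.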
Assay [4] can be described thus: BET inhibitor-based combinations targeting novel dependencies in MECOM-rearranged (r) AML: SET-2 cell line (AID 2202231). Also: nearly all actives have a fitted effect of over 35% in size. Also: potency is read from the fitted curve at half-maximal effect.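 As to viability: plate controls were DMSO treated cells for no effect and wells without cells for full effect.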 The following applies: SET-2 AML cells viability, CellTiter-Glo luminescence, 48 h; viability: active compounds read low, concentration not given here. The method, boiled down: (§1)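 AML cell lines seeded at 500 cells/well, treated with 11-point dose curves for 48 h. Viability by CellTiter-Glo luminescence, normalised to DMSO and empty wells; activity expressed as AUC and per-cell-line Z-transformed AUC.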

A short description of assay [5]: BET inhibitor-based combinations targeting novel dependencies in MECOM-rearranged (r) AML: OCI-AML3 cell line (AID 2202232). Also: nearly all actives have a fitted effect of over 35% in size. Also: potency is read from the fitted curve at half-maximal effect. Conditions: Potency: OCI-AML3 viability. The method, boiled down: as §1
Assay [6] can be described thus: BET inhibitor-based combinations targeting novel dependencies in MECOM-rearranged (r) AML: MV-4-11 cell line (AID 2202233). Also: nearly all actives have a fitted effect of over 45% in size. Also: potency is read from the fitted curve at half-maximal effect. The essentials:
(§2)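 Cells at 500/well were exposed for 48 hr to MIPE v5.0 drugs as 11-point dose curves. Viability was read by CellTiter-Glo luminescence and normalized to DMSO and empty-well controls. Activity was expressed as AUC and per-cell-line Z-AUC.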

A short description of assay [7]: BET inhibitor-based combinations targeting novel dependencies in MECOM-rearranged (r) AML: HNT-34 cell line (AID 2202234). Also: nearly all actives have a fitted effect of over 35% in size. Also: potency is read from the fitted curve at half-maximal effect. The method, boiled down:
as §2

The nature of assay [8]: BET inhibitor-based combinations targeting novel dependencies in MECOM-rearranged (r) AML: UCSD-AML1 cell line (AID 2202235). Also: nearly all actives have a fitted effect of over 40% in size. Also: potency is read from the fitted curve at half-maximal effect. The essentials:
as §2

Assay [9] in a line: BET inhibitor-based combinations targeting novel dependencies in MECOM-rearranged (r) AML: AML-191 cell line (AID 2202236; also: nearly all actives have a fitted effect of over 35% in size; also: potency is read from the fitted curve at half-maximal effect). The method, boiled down:
as §1

The nature of assay [10]: BET inhibitor-based combinations targeting novel dependencies in MECOM-rearranged (r) AML: AML-194 cell line (AID 2202237; also: nearly all actives have a fitted effect of over 40% in size; also: potency is read from the fitted curve at half-maximal effect). The essentials:
as §1

The source of these data is PubChem BioAssay (NCATS).

Results filed as inconclusive are left out. Unmarked numbers belong to inactive results. The source made the active and inactive calls. Calls follow the shape of the dose curve; as a rule, active = well fitted curve in the direction sought with a large enough effect; inconclusive = small, poorly fitted or top-dose-only effect, or another doubt; inactive = no such curve, though single readings can be large; an effect the other way counts as inactive or inconclusive.

For `CNC(=O)c1ccc2cc([C@@]3(O)CCn4cncc43)ccc2c1`, the Potency entry in [1], in [2] and in [3] was “inactive” each time.
Consider `C[C@H](Nc1cc2c(-c3ccc4c(c3)OCO4)noc2cn1)c1ccccc1`, for which the Potency entry in assay [1], in assay [2] and in [3] was “inactive” throughout.
Turning to `CC1=C(C(=O)O[C@@H]2O[C@H](COC3OCC(O)C(O)C3O)[C@@H](O)[C@H](O)[C@H]2O)C(C)(C)CCC1` (some centres not stated), in assay [1], the Potency result was “inactive”.
For the compound `O=C(COCC(=O)N1CCN(C(c2ccccc2)c2ccccc2)CC1)Nc1ccc(Cl)cc1C(=O)O`, the Potency entry in assay [1], in [2], in assay [3], in assay [5], in assay [6] and in assay [7] was “inactive” each time. Moreover, the Potency entry in assay [8], in assay [9] and in assay [10] was “inactive” each time. Moreover, the viability in assay [4] was 119%.
With `CCOC(=O)c1sc(NC(=O)[C@H](C(C)C)n2c(=O)[nH]c3ccccc3c2=O)nc1C`, the Potency entry in assay [1], in [2] and in assay [3] was “inactive” throughout.
With `N=C(N)c1ccc2nc(-c3cc(CC(=O)NC(CC(=O)O)C(=O)O)cc(-c4cc(S(N)(=O)=O)ccc4O)c3O)[nH]c2c1` (configuration not stated), the Potency entry in [1], in assay [2] and in assay [3] was “inactive” throughout.
As to `COc1cccc(N2CCN(C3=Nc4c(F)cccc4[C@H](CC(=O)O)N3c3cc(C(F)(F)F)ccc3OC)CC2)c1`, the Potency result in assay [1], in [2] and in assay [3] was “inactive” throughout.
Take `COC(=O)N(C)c1c(N)nc(-c2nn(Cc3ccccc3F)c3ncccc23)nc1N`: the Potency entry in assay [1], in assay [2], in assay [3], in assay [5], in assay [6] and in assay [10] was “inactive” throughout. Moreover, the viability in [4] was 119%.
Regarding `O=C(O)CCc1ccc(NCc2cccc3c2CCCN3CCOc2ccccc2)cc1F`, the Potency entry in assay [1], in assay [2] and in assay [3] was “inactive” throughout.
Regarding `C(#Cc1cccc(CN2CCOCC2)c1)CCN1CCCCC1`, the Potency entry in [1] and in [3] was “inactive” each time. In assay [2], the Potency is 20000 nM (active).
In the case of `CCN=C1N[C@@H]2[C@@H](O)[C@H](O)[C@@H](CO)O[C@@H]2S1`, the Potency entry in assay [1], in assay [2] and in assay [3] was “inactive” in each case.
In the case of `Cc1ccc(C(=O)C(C)CN2CCCCC2)cc1` (configuration not stated), the Potency result in assay [1], in assay [2] and in assay [3] was “inactive” throughout.
In the case of `COc1ccc(NC(=O)c2ccc(C(=N)N(C)C)cc2)c(C(=O)Nc2ccc(Cl)cn2)c1`, the Potency result in [1], in [2] and in assay [3] was “inactive” in each case.
For the compound `CC[C@@H](C)Nc1cc(C(=O)NC2CC3CCC(C2)N3c2ccc(C(=O)C3CC3)cn2)c(C)cc1C(N)=O` (some centres not stated), the Potency entry in assay [1], in [2] and in assay [3] was “inactive” in each case. For the same compound, the Potency in assay [4] was 132 nM (active); in assay [5], 166 nM (active); in assay [6], 66.1 nM (active); in assay [7], 148 nM (active); in [8] it was 263 nM (active); in [9], 209 nM (active). In assay [10], the Potency is 118 nM (active).
Consider `CC1CC(OC(=O)C(O)c2ccccc2)CC(C)(C)C1` (configuration not stated), for which the Potency entry in assay [1], in assay [2] and in [3] was “inactive” in each case.
For the compound `COc1ccccc1N1CCN(c2ncnc3n[nH]c(Br)c23)CC1`, the Potency result in assay [1], in assay [2] and in [3] was “inactive” in each case.
`Cc1nc(C(=O)N2CCC[C@H]2Cc2nnc(-c3ccccc3)o2)c(-c2ccccc2F)s1`: the Potency entry in assay [1], in assay [2] and in assay [3] was “inactive” each time.
Take `CCc1cnc(N2CCC(c3nc(COc4ccc(-n5cnnn5)cc4)cs3)CC2)nc1`: the Potency entry in [1], in [2] and in assay [3] was “inactive” in each case.
On to `O=C(OC[C@H]1O[C@@H](Oc2ccccc2COC(=O)C2(O)C=CCCC2O)[C@H](O)[C@@H](O)[C@@H]1O)c1ccccc1` (some centres not stated), for which the Potency entry in assay [1] is “inactive”.
As for `COCCN1CCC(C(=O)NO)(S(=O)(=O)c2ccc(Oc3ccc(OC(F)(F)F)cc3)cc2)CC1`, the Potency entry in [1], in assay [2] and in assay [3] was “inactive” throughout.
`CN1CCN(C2=Nc3ccccc3Nc3ccc(Cl)cc32)CC1`: the Potency result in assay [1], in [2] and in [3] was “inactive” throughout.
In the case of `COc1ccccc1N1CCN(CCCCNC(=O)c2ccc(-c3cscn3)cc2)CC1`, the Potency result in [1], in [2] and in assay [3] was “inactive” throughout.
In the case of `CC(/C=C/C1(O)C2(C)COC1(C)CC(=O)C2)O[C@@H]1O[C@H](CO)[C@@H](O)[C@H](O)[C@H]1O` (some centres not stated), the Potency result in [1] was “inactive”.
In the case of `CO[C@@H]1[C@@H](O[C@H]2O[C@@H](C)[C@H](O[C@@H]3C[C@](C)(O)[C@H](O)[C@@H](C)O3)[C@@H](N(C)C)[C@@H]2O)[C@@H](CC=O)C[C@@H](C)[C@@H](O[C@H]2CC[C@H](N(C)C)[C@H](C)O2)/C=C/C=C/C[C@@H](C)OC(=O)C[C@H]1O`, the Potency result in [1], in assay [2] and in assay [3] was “inactive” each time.
Consider `CC(C)(O)c1ccc2c(c1)ncn2-c1cccc(-c2ccccc2C#N)c1`, for which the Potency entry in assay [1], in assay [2] and in assay [3] was “inactive” each time.
Turning to `Cc1cccc(C#Cc2cc(F)cc(C#N)c2)n1`, the Potency entry in [1] is “inactive”. Also, the Potency in assay [2] is 5620 nM (active).
In the case of `CCCc1ccc(OCC(=O)N(Cc2nc(-c3cccnc3)no2)C(C)C)cc1`, the Potency entry in assay [1], in assay [2] and in assay [3] was “inactive” throughout.

What is called viability is a read-out of living cells in per cent, often relative to untreated cells.
